Measurements reported in PubChem BioAssay.
Where “and” joins values, the source holds several entries; their conditions need not be identical. Equal entries are not always repeated. Calls of active or inactive are those of the source.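 The calls were made as follows, unless noted: active = normalized viability below 100% at a tested concentration; inactive = the rest.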

Assays:
[1] = Wnt pathway potentiators raising nuclear beta-catenin – imaging, WNT3A-conditioned medium, mouse C2C12, NPC library, primary screen (AID 1117326; in the data active = nuclear beta-catenin stimulation mostly above about 4.2%, no sharp cut-off; inactive = mostly below about 10%); conditions: stronger effect = higher value
[2] = stimulators of insulin release from INS-1E, primary screen, cell-based, 5 mM glucose, NPC library (AID 1117329;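 active = compound raises insulin release from rat beta cells at 5 mM glucose, no numeric limit stated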); conditions: rat INS-1E insulin secretion, at 10 µM, stronger effect = higher value
[3] = growth inhibition of GSK3B-pretreated HCT116 cells – cell-based, CellTiter-Glo, 0.2 to 20 µM (AID 1117336;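 active = compounds lowering colon cancer cell viability after pretreatment blocking the GSK3B kinase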); conditions: HCT116 viability after GSK3B inhibitor, at 20 µM, stronger effect = higher value
[4] = inhibition of endothelial tube formation, primary screen, imaging, VEGF stimulated, CD31 staining, tube area, NPC library (AID 1117340;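 active = compound that reduces growth-factor-driven endothelial tube area in a mixed cell culture, no cutoff stated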); conditions: VEGF-stimulated ADSC/ECFC co-culture, at 10 µM, stronger effect = higher value
[5] = GLP1 release stimulators, primary, NCI-H716, NPC library (AID 1117341;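 active = compound raises GLP1 secretion from the human gut endocrine cells, with no numeric limit stated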); conditions: NCI-H716 cells, at 10 µM, stronger effect = higher value
[6] = HCT116 colon cancer cell growth inhibition, primary screen, CellTiter-Glo luminescence, NPC library (AID 1117342;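 active = compounds that lower survival of HCT116 colon cancer cells in the luminescence readout, no numeric limit stated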); conditions: at 20 µM (top of the series)
[7] = reduced SW480 viability measured with CellTiter-Glo, NPC library, primary (AID 1117343;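 active = compounds that lower viability of the colon cancer cells in the luminescence readout, with no numeric limit stated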); conditions: CellTiter-Glo luminescence; at 20 µM (top of the series)
[8] = NPC library primary testing for decreased DLD-1 cell viability via CellTiter-Glo (AID 1117346;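 active = compounds that lower survival of DLD-1 colon cancer cells in the luminescence readout, no cutoff given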); conditions: DLD-1 viability, CellTiter-Glo luminescence; at 20 µM (top of the series)
[9] = molecular target: 6-phosphogluconate dehydrogenase, decarboxylating (Homo sapiens) (UniProt P52209); test: inhibition of human phosphogluconate dehydrogenase – biochemical, recombinant enzyme, NADPH absorbance, primary screen (AID 1159550;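 active = at least 20% inhibition of 6-phosphogluconate dehydrogenase activity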); conditions: recombinant 6PGD, NADPH absorbance 341 nm; at 10 µM; stronger effect = higher value
Sequence of 6-phosphogluconate dehydrogenase, decarboxylating (Homo sapiens) (P52209 whole entry, looked up): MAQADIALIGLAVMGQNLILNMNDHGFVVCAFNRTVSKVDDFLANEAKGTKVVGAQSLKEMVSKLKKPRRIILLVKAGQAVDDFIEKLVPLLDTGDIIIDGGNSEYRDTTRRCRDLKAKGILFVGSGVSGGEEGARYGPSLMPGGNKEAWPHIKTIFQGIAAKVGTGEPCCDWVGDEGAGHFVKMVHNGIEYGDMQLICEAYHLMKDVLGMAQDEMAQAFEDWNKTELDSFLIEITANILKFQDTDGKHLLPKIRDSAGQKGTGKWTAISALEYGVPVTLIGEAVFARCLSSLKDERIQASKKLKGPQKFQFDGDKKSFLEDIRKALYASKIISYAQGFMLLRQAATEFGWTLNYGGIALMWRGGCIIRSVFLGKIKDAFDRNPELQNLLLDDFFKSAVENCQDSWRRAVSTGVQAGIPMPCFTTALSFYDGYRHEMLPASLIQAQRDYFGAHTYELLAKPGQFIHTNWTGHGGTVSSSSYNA

[10] = EMT-state selective cytotoxicity in co-culture – imaging, PC-3E GFP, TEM4-18 mCherry, primary screen (AID 1345086;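 active = compounds killing one labelled cell type while sparing the other, by normalised counts and ratio limits, not self-fluorescent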;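 as to all read-outs here: cells exposed to compound for 72 h before imaging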;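 as to red/green cell ratio (normalised): normalised mesenchymal count divided by normalised epithelial count so high means epithelial killing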); conditions: PC-3E GFP / TEM4-18 mCherry co-culture, imaging cell counts, at 1 µM; for red/green cell ratio (normalised): actives lie on both sides, counts scaled to control wells, 1 = unselective
[11] = MELAS cybrid and Rieske KO viability enhancers – cell-based, MELAS cybrids, Rieske KO mouse fibroblasts, CellTiter-Glo, primary screen (AID 1508586;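 active = mean z-score across replicates of 1.96 or higher in either the MELAS or the Rieske mutant cell line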;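 also: z relative to plate mean and SD of compound and empty wells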); conditions: low glucose
[12] = molecular target: NAD(+) hydrolase SARM1 (Homo sapiens) (UniProt Q6SZW1); test: blocking NAD cleavage by SARM1 SAM-TIR – cell lysate, NAD-Glo luminescence (AID 1508614;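 active = compound whose remaining NAD level is above about 45 nM, limit read from the data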;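 also: higher remaining NAD means stronger inhibition of SARM1 NADase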); conditions: SAM-TIR HEK293T lysate NADase, at 1 µM, stronger effect = higher value
Sequence of NAD(+) hydrolase SARM1 (Homo sapiens) (Q6SZW1 whole entry, looked up): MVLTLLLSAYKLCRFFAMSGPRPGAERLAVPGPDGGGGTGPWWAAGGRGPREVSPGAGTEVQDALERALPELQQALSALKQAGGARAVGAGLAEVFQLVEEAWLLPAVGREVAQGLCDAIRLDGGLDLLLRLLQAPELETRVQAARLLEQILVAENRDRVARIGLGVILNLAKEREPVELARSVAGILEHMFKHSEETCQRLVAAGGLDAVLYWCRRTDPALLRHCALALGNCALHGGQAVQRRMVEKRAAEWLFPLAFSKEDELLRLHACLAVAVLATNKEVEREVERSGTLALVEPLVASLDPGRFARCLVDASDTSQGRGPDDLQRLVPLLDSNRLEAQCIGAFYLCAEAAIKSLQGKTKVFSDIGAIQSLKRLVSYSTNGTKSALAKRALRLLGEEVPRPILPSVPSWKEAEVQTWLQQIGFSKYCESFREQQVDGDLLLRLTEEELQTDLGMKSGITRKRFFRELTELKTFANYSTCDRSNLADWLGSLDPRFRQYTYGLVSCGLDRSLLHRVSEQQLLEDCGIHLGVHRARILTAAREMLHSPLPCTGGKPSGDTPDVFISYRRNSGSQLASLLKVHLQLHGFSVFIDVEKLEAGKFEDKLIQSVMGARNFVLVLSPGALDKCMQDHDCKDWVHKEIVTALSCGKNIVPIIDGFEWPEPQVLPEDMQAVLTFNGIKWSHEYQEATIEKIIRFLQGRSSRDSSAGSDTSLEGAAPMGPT

F380Y = test: BK channel mutant inhibitors and activators – cell-based, U2OS BacMam, thallium flux, beta subunits, selectivity assay, profiling panel (AID 1259406;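 active = thallium flux through the channel raised or lowered by more than 3 SD from vehicle-only wells, actives on both sides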;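 also: initial slope of Thallos dye fluorescence rise after thallium is added; log ratio against the mean of 0.3% DMSO vehicle wells on the same plate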); conditions: U2OS BacMam BK variants, at 30 µM
F380Y/beta1 = test: as above; conditions: U2OS BacMam BK variants, at 30 µM
F380Y/beta2Delta = test: as above; conditions: U2OS BacMam BK variants, at 30 µM
F380Y/beta4 = test: as above; conditions: U2OS BacMam BK variants, at 30 µM
[13] = molecular target: Calcium-activated potassium channel subunit alpha-1 (Homo sapiens) + Leucine-rich repeat-containing protein 26 (Homo sapiens) (UniProt Q12791+Q2I0M4); test: as above; conditions: U2OS BacMam BK variants, F380Y/Slo1WT/gamma1, at 30 µM
Sequence of Calcium-activated potassium channel subunit alpha-1 (Homo sapiens) + Leucine-rich repeat-containing protein 26 (Homo sapiens) (Q2I0M4 whole entry, looked up, one chain of several): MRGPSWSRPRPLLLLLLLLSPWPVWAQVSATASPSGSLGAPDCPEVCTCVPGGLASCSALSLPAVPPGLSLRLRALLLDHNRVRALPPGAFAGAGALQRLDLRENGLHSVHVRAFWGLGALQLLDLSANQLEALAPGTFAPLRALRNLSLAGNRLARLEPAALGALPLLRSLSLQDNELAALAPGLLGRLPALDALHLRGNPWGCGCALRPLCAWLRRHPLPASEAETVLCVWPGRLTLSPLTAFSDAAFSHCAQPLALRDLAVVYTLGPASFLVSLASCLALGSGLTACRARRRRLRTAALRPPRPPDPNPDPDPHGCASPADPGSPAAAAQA

R275C = test: as above; conditions: U2OS BacMam BK variants, at 30 µM
[14] = viability loss with induced miR-34 in A549 – imaging, A549 dox-inducible miR-34, nuclei and caspase counts, primary screen (AID 1347080;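 active = compounds whose cell count with miR-34 switched on is under 0.7 times the count with it off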); conditions: A549 miR-34 inducible, Hoechst nuclei count, 48 h
[15] = drug combination growth inhibition, ovarian cancer – cell-based, oncology-focused library, rucaparib conditional, profiling panel (AID 1508598); conditions: patient-derived ovarian cancer cells, CellTiter-Glo viability, 144 h, stronger effect = lower value
[16] = measured here: epithelial PC-3E GFP cell survival
[17] = measured here: mesenchymal TEM4-18 mCherry cell survival
[18] = MELAS cybrid survival, CellTiter-Glo 48 h, stronger effect = higher value
[19] = Rieske KO mouse fibroblast survival, CellTiter-Glo 72 h

SMILES: COC(=O)Nc1nc2ccc(C(=O)c3ccccc3)cc2[nH]1
- nuclear beta-catenin stimulation ([1]; at 10 µM): 78.6% (active)
- nuclear beta-catenin stimulation ([1]; stimulation, at 2 µM): 42.2%
- insulin secretion stimulation [2]: -0.3% (inactive)
- viability decrease [3]: 10.7% (inactive)
- tube area decrease [4]: 102% (active)
- GLP1 secretion stimulation [5]: 2.2% (inactive)
- inhibition of viability [6]: 56.4% (active)
- viability decrease (inhibition) [7]: 27.7% (active)
- viability decrease (inhibition) [8]: 51.5% (active)
- inhibition [9]: 0.811% (inactive)
- red/green cell ratio (normalised) [10]: 1.27 (inactive)
- normalised cell number [10, 16]: 0.23
- normalised cell number [10, 17]: 0.29
- z-score [11, 18]: 0.18 (inactive) and -0.728 (inactive) and -2.21 (inactive)
- z-score [11, 19]: 0.0815 and 0.438 and 0.923
- remaining NAD [12]: 10 nM (inactive)
- log fold change Tl+ flux (F380Y): -0.0365 (inactive)
- log fold change Tl+ flux (F380Y/beta1): 0.0198 (inactive)
- log fold change Tl+ flux (F380Y/beta2Delta): -0.00923 (inactive)
- log fold change Tl+ flux (F380Y/beta4): -0.0277 (inactive)
- log fold change Tl+ flux [13]: 0.00509 (inactive)
- log fold change Tl+ flux (R275C): -0.00107 (inactive)

SMILES: CCCCCCNC(=O)n1cc(F)c(=O)[nH]c1=O
- nuclear beta-catenin stimulation ([1]; at 10 µM): 41.7% (active)
- nuclear beta-catenin stimulation ([1]; stimulation, at 2 µM): 9.5%
- insulin secretion stimulation [2]: 0.3% (inactive)
- viability decrease [3]: 65.6% (active)
- tube area decrease [4]: 68.7% (active)
- GLP1 secretion stimulation [5]: -0.8% (inactive)
- inhibition of viability [6]: 42% (inactive)
- viability decrease (inhibition) [7]: 83.7% (active)
- viability decrease (inhibition) [8]: 30.3% (inactive)
- inhibition [9]: 1.06% (inactive)
- red/green cell ratio (normalised) [10]: 0.85 (inactive)
- normalised cell number [10, 16]: 0.88
- normalised cell number [10, 17]: 0.75
- fold change ([14]; stronger effect = lower value, cell number ratio, induced over uninduced): 1.09 (inactive) and 1.08 (inactive)
- fold change ([14]; measured here: relative caspase fold change +Dox/-Dox): 1.38 and 0.815
- cell count ([14]; measured here: total cells with miR-34 induction, stronger effect = lower value): 3390 and 2360
- cell count ([14]; measured here: total cells without miR-34 induction): 3110 and 2180
- z-score [11, 18]: -0.365 (inactive) and -0.769 (inactive)
- z-score [11, 19]: 0.677 and -3.1
- viability ([15]; at 0.000305 µM, OCI-C5x cells, with rucaparib 10 µM, 100% = cells with rucaparib alone): 125% (inactive)
- viability ([15]; at 0.000305 µM, OCI-C5x cells, without rucaparib): 114% (inactive)
- viability ([15]; at 0.000305 µM, OCI-P5x cells, with rucaparib 20 µM, 100% = cells with rucaparib alone): 108% (inactive)
- viability ([15]; at 0.000305 µM, OCI-P5x cells, without rucaparib): 129% (inactive)
- viability ([15]; at 0.00122 µM, OCI-C5x cells, with rucaparib 10 µM, 100% = cells with rucaparib alone): 128% (inactive)
- viability ([15]; at 0.00122 µM, OCI-C5x cells, without rucaparib): 121% (inactive)
- viability ([15]; at 0.00122 µM, OCI-P5x cells, with rucaparib 20 µM, 100% = cells with rucaparib alone): 115% (inactive)
- viability ([15]; at 0.00122 µM, OCI-P5x cells, without rucaparib): 115% (inactive)
- viability ([15]; at 0.00488 µM, OCI-C5x cells, with rucaparib 10 µM, 100% = cells with rucaparib alone): 115% (inactive)
- viability ([15]; at 0.00488 µM, OCI-C5x cells, without rucaparib): 125% (inactive)
- viability ([15]; at 0.00488 µM, OCI-P5x cells, with rucaparib 20 µM, 100% = cells with rucaparib alone): 108% (inactive)
- viability ([15]; at 0.00488 µM, OCI-P5x cells, without rucaparib): 117% (inactive)
- viability ([15]; at 0.0195 µM, OCI-C5x cells, with rucaparib 10 µM, 100% = cells with rucaparib alone): 114% (inactive)
- viability ([15]; at 0.0195 µM, OCI-C5x cells, without rucaparib): 113% (inactive)
- viability ([15]; at 0.0195 µM, OCI-P5x cells, with rucaparib 20 µM, 100% = cells with rucaparib alone): 107% (inactive)
- viability ([15]; at 0.0195 µM, OCI-P5x cells, without rucaparib): 113% (inactive)
- viability ([15]; at 0.0781 µM, OCI-C5x cells, with rucaparib 10 µM, 100% = cells with rucaparib alone): 134% (inactive)
- viability ([15]; at 0.0781 µM, OCI-C5x cells, without rucaparib): 117% (inactive)
- viability ([15]; at 0.0781 µM, OCI-P5x cells, with rucaparib 20 µM, 100% = cells with rucaparib alone): 103% (inactive)
- viability ([15]; at 0.0781 µM, OCI-P5x cells, without rucaparib): 117% (inactive)
- viability ([15]; at 0.313 µM, OCI-C5x cells, with rucaparib 10 µM, 100% = cells with rucaparib alone): 133% (inactive)
- viability ([15]; at 0.313 µM, OCI-C5x cells, without rucaparib): 112% (inactive)
- viability ([15]; at 0.313 µM, OCI-P5x cells, with rucaparib 20 µM, 100% = cells with rucaparib alone): 101% (inactive)
- viability ([15]; at 0.313 µM, OCI-P5x cells, without rucaparib): 112% (inactive)
- viability ([15]; at 1.25 µM, OCI-C5x cells, with rucaparib 10 µM, 100% = cells with rucaparib alone): 129% (inactive)
- viability ([15]; at 1.25 µM, OCI-C5x cells, without rucaparib): 128% (inactive)
- viability ([15]; at 1.25 µM, OCI-P5x cells, with rucaparib 20 µM, 100% = cells with rucaparib alone): 95.1% (active)
- viability ([15]; at 1.25 µM, OCI-P5x cells, without rucaparib): 104% (inactive)
- viability ([15]; at 5 µM, OCI-C5x cells, with rucaparib 10 µM, 100% = cells with rucaparib alone): 223% (inactive)
- viability ([15]; at 5 µM, OCI-C5x cells, without rucaparib): 172% (inactive)
- viability ([15]; at 5 µM, OCI-P5x cells, with rucaparib 20 µM, 100% = cells with rucaparib alone): 76.9% (active)
- viability ([15]; at 5 µM, OCI-P5x cells, without rucaparib): 77.9% (active)
- remaining NAD [12]: 10 nM (inactive)
- log fold change Tl+ flux (F380Y): -0.0314 (inactive)
- log fold change Tl+ flux (F380Y/beta1): -0.0124 (inactive)
- log fold change Tl+ flux (F380Y/beta2Delta): -0.0543 (inactive)
- log fold change Tl+ flux (F380Y/beta4): -0.0261 (inactive)
- log fold change Tl+ flux [13]: -0.0355 (inactive)
- log fold change Tl+ flux (R275C): -0.0237 (inactive)
